Data published in ChEMBL document CHEMBL4513160, “CO-ADD screening of MMV (CH) - Small Polar Library”.
Hit rate of the full screen: of about 23,000 compounds, about 30 (0.1%) showed an effect of 50% or more. For the sample, strong results were picked, then their nearest neighbours and some compounds at random. Results with a measured potency or affinity are listed apart.

The compounds below were run on Pseudomonas aeruginosa. Conditions: Concentration 300 ug.mL-1; ASSAY_TEST Inhibition of Bacterial Growth; detection method Absorption (OD600); MEDIA CAMHB; plate type 384well; NBS; CORNING #3640; time 18 hr.
For `CSCc1noc(CN2CCC(=O)NCC2C)n1` (stereo unspecified), the Inhibition was 2.5%. `CCc1n[nH]c(=O)n1CC` was tested, and the Inhibition was 16.77%. Work on `O=C1C=CC(=O)N1C1CCCCC1` yielded an Inhibition of 14.45%. `O=C(c1cc(F)ccc1Br)N1CCNCC1` showed an Inhibition of -21.94%. With `CNCc1ncc(C)c(OC)c1C` the Inhibition was 22.51%. `CC(=O)NCc1ccc(C(=O)CSc2ccccn2)s1` showed an Inhibition of 23.63%. Compound `CN(Cc1cccc(C#N)c1)C(=O)C1CC1` has an Inhibition of 11.31%. `CN(C)S(=O)(=O)NCc1ccc(Cn2ccnc2)cc1` showed an Inhibition of -10.43%. `NC(=O)C1(NCc2ccc(Br)c3cccnc23)CC1` gave an Inhibition of 4.47%. In the case of `OCc1cccc2ncccc12`, the Inhibition is reported as -43.09%. Compound `CC(=O)NCCCNCc1ccc(Br)c2cccnc12` has an Inhibition of 29.22%. With `NC(=O)CCNCc1ccc(Cl)c2cccnc12` the Inhibition was 17.51%. `O=C(c1nnsc1-c1ccc(Cl)cc1)N1CCSCC1` showed an Inhibition of -1.35%. `CN(C)CCCC(=O)N1CCCC(CO)(CC2CC2)C1` (stereo unspecified) was tested, and the Inhibition was -1.87%. In the case of `CC1CCN(C(=O)CCN2C[C@H](C3CC3)[C@@H](N)C2)CC1`, the Inhibition is reported as 0.49%. `OC(CN1CCn2ccnc2C1)c1ccc(Cl)cc1` (stereo unspecified) gave an Inhibition of -6.36%. With `CSCCC(O)C(=O)NCCc1scnc1C` (stereo unspecified) the Inhibition was -25.65%. `COCCN(Cc1ccccn1)C(=O)CC1CCNC1` (stereo unspecified) was tested, and the Inhibition was -0.17%. With `CN1CCOC[C@H]2CCN(C(=O)c3cccs3)C[C@H]21` the Inhibition was -22.95%. `CNC(=O)C(C)Sc1nccn1-c1ccc(OC)cc1` (stereo unspecified) gave an Inhibition of 17.22%. Work on `N#Cc1cccc(CN2CCCC(O)C2)c1` (stereo unspecified) yielded an Inhibition of 9.18%. `CN(CCNC(=O)c1cnc[nH]1)Cc1ccc(F)cc1` showed an Inhibition of 37.03%. `CNC1(C(=O)OC)CCCCC1` gave an Inhibition of -2.18%. With `Cc1cc(NC(=O)CSCC(=O)N2CCC2)no1` the Inhibition was 7.6%. `CCOC(=O)c1nc(C)n(C)n1` was tested, and the Inhibition was 10.82%. `c1cc2c(cc1CNc1nnc(C3CC3)o1)OCCO2` showed an Inhibition of -5.88%. `O=C(CCCc1cn[nH]c1)N1CCc2ccccc2C1` showed an Inhibition of 6.06%. Compound `CCCC(C)NC(=O)c1coc(C)n1` (stereo unspecified) has an Inhibition of -6.54%. For `CCN(CC(C)C#N)C(=O)c1ccc(Br)o1` (stereo unspecified), the Inhibition was -3.61%. `COC(=O)[C@@H]1CCN[C@@H]1C(C)C` showed an Inhibition of 12.69%. `C1CN(C2CCN(c3nnc(C4CC4)o3)CC2)CCS1` gave an Inhibition of 8.74%. Work on `C=C(C)CNC(=O)Nc1cccc(N2CCNC2=O)c1` yielded an Inhibition of -38.18%. In the case of `CCc1ccc(CN(CCO)Cc2nccn2C)nc1`, the Inhibition is reported as -17.17%. Compound `Clc1ccc(-c2noc(CN3CCCNCC3)n2)cc1` has an Inhibition of 46.35%. For `NC(=O)c1cc(N2CCCC2)ccn1`, the Inhibition was -17.78%. Work on `Fc1ccc2[nH]cnc2c1` yielded an Inhibition of 26.41%.
